Reference: PubChem BioAssay (NCATS)
Inconclusive results are not listed. Where a call stands in place of a potency, no number is given. Calls of active or inactive are those of the source. Unless noted, the call rests on the fitted dose curve; in most records, active means well fitted curve in the direction sought with a large enough effect; inconclusive means small, poorly fitted or top-dose-only effect, or another doubt; inactive means no such curve, though single readings can be large; an effect the other way counts as inactive or inconclusive.

Key:
[1] = target: Calcium and integrin-binding protein 1 (Homo sapiens) (UniProt Q99828); assay: Primary qHTS for Identification of Calcium Integrin Binding Protein 1 (CIB1) Competitor (AID 1508620);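 further: GST tagged CIB1 binding a fluorescein labelled alphaIIb integrin peptide tracer; top concentration of the series differs between compounds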
Summary of the method: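 CIB1-GST (1 uM final) and compound incubated 15 min at room temperature before adding FITC-alphaIIb peptide tracer (100 nM final). Competition for binding read by fluorescence polarization (ex 480, em 540) after another 15 min at room temperature.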

[2] = target: Cytochrome P450 2D6 (Homo sapiens) (UniProt P10635); assay: Cytochrome P450 family 2 subfamily D member 6 (CYP2D6) small molecule antagonists: luciferase biochemical (cell-free) qHTS assay (AID 1645840; active means well fitted curve in the direction sought with a large enough effect in the repeat runs; an effect the other way counts as inactive or inconclusive; further: nearly all actives have a fitted effect of over 55% in size; further: potency means the concentration at half of the fitted maximal effect)
Summary of the method: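 P450-Glo CYP2D6 system: proluciferin substrate converted by enzyme to luciferin, read by luminescence proportional to activity. Enzyme-substrate mix with compound 10 min at room temperature, then NADPH regeneration 1 h before detection reagent.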

Sequence of Cytochrome P450 2D6 (Homo sapiens) (P10635 whole entry, looked up): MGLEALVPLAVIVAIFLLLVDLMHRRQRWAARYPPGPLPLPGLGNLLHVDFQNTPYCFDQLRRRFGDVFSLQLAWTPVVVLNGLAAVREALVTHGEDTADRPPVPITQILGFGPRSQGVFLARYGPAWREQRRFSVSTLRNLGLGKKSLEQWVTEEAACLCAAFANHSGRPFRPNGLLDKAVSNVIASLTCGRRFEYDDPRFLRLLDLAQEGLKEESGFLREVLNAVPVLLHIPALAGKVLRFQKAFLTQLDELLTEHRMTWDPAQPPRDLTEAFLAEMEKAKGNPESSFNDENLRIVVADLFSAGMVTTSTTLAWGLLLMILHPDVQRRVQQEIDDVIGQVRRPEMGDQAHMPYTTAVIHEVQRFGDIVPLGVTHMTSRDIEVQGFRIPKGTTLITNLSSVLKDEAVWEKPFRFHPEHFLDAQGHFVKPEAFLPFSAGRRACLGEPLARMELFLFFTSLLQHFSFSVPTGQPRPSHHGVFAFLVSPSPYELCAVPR
Sequence of Calcium and integrin-binding protein 1 (Homo sapiens) (Q99828 whole entry, looked up): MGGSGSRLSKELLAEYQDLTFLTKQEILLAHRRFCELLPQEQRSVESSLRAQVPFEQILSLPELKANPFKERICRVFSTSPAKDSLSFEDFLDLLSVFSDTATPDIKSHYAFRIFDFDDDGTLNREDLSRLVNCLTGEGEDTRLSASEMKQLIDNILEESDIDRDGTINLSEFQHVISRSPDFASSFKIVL

| Compound | Potency [1] | Potency [2] |
| --- | --- | --- |
| Cn1ncnc1[C@@H]1c2n[nH]c(=O)c3cc(F)cc(c23)N[C@H]1c1ccc(F)cc1 | inactive | inactive |
| CCC(C)c1ccc(NC(=O)Cn2cnc3c2c(=O)n(C)c(=O)n3C)cc1 (configuration not stated) | inactive | inactive |
| CCCCC1CCC(c2nc(-c3ccncc3)no2)CC1 (configuration not stated) | inactive | 0.536 µM (active) |
| COc1ccc(CCCN2CCC(COC(c3ccccc3)c3ccccc3)CC2)cc1 | inactive | 0.0535 µM (active) |
| O=c1[nH]c2ccc(C#CCN3CCC(Cc4ccccc4)CC3)cc2[nH]1 | inactive | 0.338 µM (active) |
| CN(C)CCN(Cc1ccc(-c2ccc(CNCCc3ccccc3)cc2)cc1)C(=O)CCC1CCCC1 | inactive | 0.601 µM (active) |
| Cc1ccc(C(=O)Nc2ccc(CN3CCN(C)CC3)c(C(F)(F)F)c2)cc1C#Cc1cnc2[nH]ncc2c1 | inactive | 16.9 µM (active) |
| CC#CC(=O)Nc1ccc2ncnc(Nc3cccc(Br)c3)c2c1 | inactive | inactive |
| Cc1cc(NC(=O)c2cccc(NC(=O)/C=C/CN(C)C)c2)ccc1Nc1nccc(-c2cccnc2)n1 | inactive | 10.7 µM (active) |
| CNc1cccc(CCOc2ccc3c(c2)CN(CC(F)(F)F)C(=O)[C@H](CC(=O)O)C3)n1 | inactive | inactive |
| COc1cc2c(cc1OCCCN1CCCC1)N=C(N)C21CCC1 | inactive | 23.9 µM (active) |
| Cc1ccc(S(=O)(=O)N2CCC[C@H]2c2ccc(F)cc2)cc1 | inactive | inactive |
| CN(C)CCN(Cc1ccccc1)C(=O)c1cc(-c2ccc(F)cc2)n2nc(C(C)(C)C)cc2n1 | inactive | 16.9 µM (active) |
| N#Cc1ccc(COC[C@H]2O[C@@H](n3c(NCc4ccc(Cl)c(Cl)c4)nc4c(N)ncnc43)[C@H](O)[C@@H]2O)cc1 | inactive | 10.7 µM (active) |
| CC(C)(O)C(=O)N1CCN(c2ccc(C(F)(F)F)c(C3=C(c4c[nH]c5ccccc45)C(=O)NC3=O)c2)CC1 | inactive | 21.3 µM (active) |
| O=C(N[C@@H]1CCCc2c1cnn2-c1ccc(F)cc1F)c1ccccn1 | inactive | inactive |
| COc1ccc(OC)c(-c2ccc(NC(=O)c3ccncc3F)cc2)c1 | inactive | inactive |
| O=C1C(Cc2ccc(O)cc2)N2C(=O)CCN(C(=O)NCc3ccccc3)C2CN1Cc1cccc2ccccc12 (configuration not stated) | inactive | 1.07 µM (active) |
| O=S(=O)(NCc1cccc2ccccc12)c1cc(Cl)c(Oc2cccc(N3CCNCC3)c2)s1 | inactive | 8.49 µM (active) |
| O=C(CSc1nc2ccccc2c(=O)n1-c1ccccc1)Nc1ccc2c(c1)CCC2 | inactive | inactive |
| Cc1nc(Nc2ccc(F)cc2)nc(N2CCc3ccccc3C2C)c1C (configuration not stated) | inactive | 7.56 µM (active) |
| O=C(NCCCN1CCC2(CC1)OCc1ccccc12)[C@H]1CCCN1Cc1ccccc1 | inactive | 2.13 µM (active) |
| CCOc1ccc(S(=O)(=O)N2CCCCCC2)c2ccccc12 | inactive | inactive |
| O=C(Nc1ccc(-c2ccnc(Nc3ccc(N4CCOCC4)cc3)n2)cc1)C1CCCN1 (configuration not stated) | inactive | inactive |

| Compound | Potency [1] | Potency [2] |
| --- | --- | --- |
| CS(=O)(=O)Nc1ccc2oc3c(OC(F)F)ccc(C(=O)Nc4c(Cl)cncc4Cl)c3c2c1 | inactive | 12 µM (active) |
| O=C(Nc1ccccc1Cl)c1cnc2ccc(C3CCNCC3)cn12 | inactive | inactive |
| C#CCNCc1cc2cc(OCc3ccccc3)ccc2[nH]1 | inactive | 23.9 µM (active) |
| O=C(NCC(=O)N1CCCC1)Nc1ccc2cnccc2c1 | inactive | 12 µM (active) |
| O=C(COc1ccc2ccccc2c1Br)Nc1cccnc1 | inactive | 0.301 µM (active) |
| COCC(=O)NC/C=C/c1ccc2ncnc(Nc3ccc(Oc4ccc(C)nc4)c(C)c3)c2c1 | inactive | 10.7 µM (active) |
| N#Cc1ccc(O[C@@H]2c3ccccc3C[C@H]2N2CCC[C@@H](N)C2)c(Cl)c1 | inactive | 0.169 µM (active) |
| COC1CCN(c2cccc(-c3cc(NC(C)=O)nc(-n4nc(C)cc4C)n3)n2)CC1 | inactive | 6.01 µM (active) |
| COc1cccc(OCCCN)c1-c1cc(Nc2cnc(C#N)cn2)n[nH]1 | inactive | 6.74 µM (active) |
| Cn1cc(-c2ccc(F)c(C(F)(F)F)c2)nc1C1CCN(c2ncnc3[nH]ncc23)CC1 | inactive | inactive |
| NC(=O)N1CCC(CC(=O)N2CCC(C3c4ncc(Br)cc4CCc4cc(Cl)cc(Br)c43)CC2)CC1 (configuration not stated) | inactive | 16.9 µM (active) |
| Cc1[nH]c(/C=C2\C(=O)Nc3ccc(F)cc32)c(C)c1C(=O)NCCN1CCCC1 | inactive | inactive |
| Nc1nc2c(s1)CCN(Cc1ccc(Cl)cc1)CC2 | inactive | 1.9 µM (active) |
| Cc1onc(-c2ccccc2)c1C(=O)N1CCN(c2ccc([N+](=O)[O-])cc2Cl)CC1 | inactive | 5.35 µM (active) |
| Oc1cccc(C2NC(=S)Nc3cccc(F)c32)c1 (configuration not stated) | inactive | 7.56 µM (active) |
| Fc1ccc(-c2nc(C3CCNCC3)sc2-c2ccnc(NC3CC3)n2)cc1 | inactive | 6.01 µM (active) |
| CN1CCN(Cc2ccc(NC(=O)Cc3ccc(Oc4cc(NC(=O)C5CC5)ncn4)cc3)cc2C(F)(F)F)CC1 | inactive | 15.1 µM (active) |
| c1cc(NCCc2c[nH]c3ccccc23)cc(Nc2ccncc2)c1 | inactive | 0.477 µM (active) |
| C[C@@H](N[C@H]1CCCC[C@@H]1NC(=O)c1ccc(Cl)cc1)c1cccc2ccccc12 | inactive | 0.756 µM (active) |
| O=C(Nc1ccc2[nH]c(=O)oc2c1)C(=O)N1CCC(Cc2ccc(F)cc2)CC1 | inactive | 21.3 µM (active) |
| NCC1CCN(c2nccc(-c3ccc4ccccc4c3)n2)CC1 | inactive | 9.52 µM (active) |
| COc1ccc([C@H](Cc2ccncc2)c2ccccc2)cc1OC1CCCC1 | inactive | 12 µM (active) |
| CC(C)CCNc1ncccc1C(=O)N1CCN(Cc2ccccc2)CC1 | inactive | 5.35 µM (active) |
| N#Cc1cc(C2=Nc3ccc(Br)cc3NC(=O)C2)ccn1 | inactive | 0.477 µM (active) |

| Compound | Potency [1] | Potency [2] |
| --- | --- | --- |
| O=c1cc(N2CCOCC2)nc2c3ccccc3ccn12 | inactive | 19 µM (active) |
| Cc1ccccc1CN1CCn2c1nc1c(c2=O)CN(Cc2ccccc2)CC1 | inactive | 13.5 µM (active) |
| COc1ccncc1C(=O)NC(=O)Nc1ccc(-c2ccccc2)c(C(F)(F)F)c1 | inactive | 19 µM (active) |
| C=C(C)[C@@H]1CC=C(COC(=O)NC(=O)c2ncn3c(=O)n(C)nnc23)CC1 | inactive | inactive |
| COc1cc2nc(C3CC3)nc(N3CCN(c4ccccc4OC)CC3)c2cc1OC | inactive | 21.3 µM (active) |
| Nc1nc(OCc2cc(Br)cs2)c2[nH]cnc2n1 | inactive | 6.74 µM (active) |
| COc1ccc(Oc2c(Cl)cnn(-c3cc(C)cc(C)c3)c2=O)cc1 | inactive | inactive |
| CCOc1cccc(NC(=O)c2ccc(N3CCCC3)c(C(F)(F)F)c2)c1 | inactive | inactive |
| COc1ccc(C#Cc2ccc(C(=O)N3CCC[C@@H](O)C3)c(F)c2)cc1 | inactive | inactive |
| COc1ccc(S(=O)(=O)Nc2c(C)cc(C)cc2C)cc1 | inactive | inactive |
| Cc1[nH]c(/C=C2\C(=O)Nc3cc(-c4ccccc4)ccc32)c(C)c1CCC(=O)O | inactive | inactive |
| C=C(C)Cn1c(SCC(=O)c2cccs2)nc2sc3c(c2c1=O)CCCC3 | inactive | inactive |
| Fc1ccc(-c2cncc(CN3CCN(c4cccc5c4OCCO5)CC3)c2)cc1 | inactive | 9.52 µM (active) |
| Cc1c(C2=CCN(C(=O)N(C)C(C)C)CC2)nnn1-c1cccnc1F | inactive | inactive |
| O=C(Nc1nc2ccc([N+](=O)[O-])cc2s1)C1CCCCC1 | inactive | 1.9 µM (active) |
| O=C(NCC1CCN(Cc2cccc(Cl)c2)CC1)[C@@H]1CCCN(c2ncnc3c2nc2n3CCCC2)C1 | inactive | 15.1 µM (active) |
| CCCC(CCC)C(=O)Nc1ccn([C@@H]2O[C@H](CO)[C@@H](O)C2(F)F)c(=O)n1 | inactive | inactive |
| CC(=O)N1CCN(CCOc2ccc(C3CCN(C4=Nn5c(nnc5C(F)(F)F)CC4)CC3)cc2)CC1 | inactive | inactive |
| O=C(Nc1ccc(Cl)cc1)C1CCCN(C(=O)c2cccc(-c3ccco3)c2)C1 (configuration not stated) | inactive | 13.5 µM (active) |
| CN(C)Cc1ccc(-c2cnn3c(-c4cccc(NC(=O)c5cccc(C(F)(F)F)c5)c4)ccnc23)cc1 | inactive | 13.5 µM (active) |
| Cc1noc(C)c1-c1cc(O)cc(C(O)c2ccccc2)c1 (configuration not stated) | inactive | 16.9 µM (active) |
| Cc1cccc(C#Cc2cc(F)cc(C#N)c2)n1 | inactive | inactive |
| Cc1[nH]cnc1C[C@H]1CCc2c(C)c3ccccc3n2C1=O | inactive | 0.301 µM (active) |
